Reference: the supplement of paper PMC10646978
± gives the standard deviation.

Experiments:
Conditions in all cases: modulator concentration 10 µM
[1] = test system: RAW-Dual (murine macrophage reporter line); assay: NF-kB reporter (SEAP) activity fold change vs agonist alone; higher = enhanced NF-kB activity
Summary of the method: (§1)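 Overnight stimulation with a PRR agonist followed pre-incubation for 1 hour at 37 °C with compound at 10 μM final. This was done in RAW-Dual murine macrophage reporter cells seeded at 50 000 per well in 384-well plates. NF-κB (SEAP, QUANTI-Blue absorbance at 620 nm) and IRF (Lucia luciferase, QUANTI-Luc luminescence) were read from the supernatant. Each reporter's fold change relative to the mean agonist-only control on the same plate was averaged over replicate plates.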

[2] = test system: RAW-Dual (murine macrophage reporter line); assay: IRF reporter (Lucia luciferase) activity fold change vs agonist alone; higher = enhanced IRF activity
Summary of the method: as §1

[3] = test system: RAW-Dual (murine macrophage reporter line); assay: viability score (confluency relative to resting cells, overnight) (fraction); higher = more viable, active = viable (0.7 or more)
Summary of the method: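 In 384-well plates, RAW-Dual macrophages received compound at a final 10 μM overnight. Two confluency masks were then made with IncuCyte software from IncuCyte images of all imaged wells. The viability score is defined as confluency relative to resting cells. Passing the cutoff required both masks to lie above 70% of resting cells.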

[4] = agonist: CpG ODN 1826 0.5 ug/mL

Structure (SMILES)	NF-kB reporter [1, 4]	NF-kB reporter ([1]; agonist: LPS 0.1 ug/mL)	NF-kB reporter ([1]; agonist: MPLA […])	IRF reporter ([2]; agonist: 3'3'-cGAMP 10 ug/mL)	IRF reporter ([2]; agonist: LPS 0.1 ug/mL)	IRF reporter ([2]; agonist: MPLA […])	viability score [3]
CCOc1ccc2nc(NC(=O)c3ccc(Br)cc3F)sc2c1	1.15 ± 0.095	1.1 ± 0.098	1 ± 0.041	0.873 ± 0.071	1.05 ± 0.067	0.946 ± 0.15	0.994 (active)
CC(Sc1ccc(Cl)cc1)C(=O)NCc1cccnc1 (stereo unspecified)	1.07 ± 0.09	0.846 ± 0.065	1.08 ± 0.2	0.846 ± 0.031	0.905 ± 0.058	0.741 ± 0.14	0.992 (active)
CN1CCN(C(CC(=O)Nc2cccc(C(F)(F)F)c2)C(=O)O)CC1 (stereo unspecified)	1.02 ± 0.051	1.09 ± 0.086	0.859 ± 0.038	0.979 ± 0.049	1.16 ± 0.1	1.17 ± 0.26	0.999 (active)
Cc1ccc(OCCSc2nc3ccccc3c(=O)[nH]2)cc1C	0.728 ± 0.2	1.11 ± 0.13	1.02 ± 0.13	0.886 ± 0.025	1.03 ± 0.22	1.19 ± 0.24	0.818 (active)
O=c1[nH]c(=O)n([C@H]2C[C@H](O)[C@@H](CO)O2)cc1I	1.11 ± 0.15	0.928 ± 0.058	0.992 ± 0.044	1.04 ± 0.068	0.992 ± 0.069	0.967 ± 0.15	0.998 (active)
CC(C)CNC(=O)C(=O)Nc1ccc(C(C)C)cc1	1.03 ± 0.12	0.931 ± 0.11	1.01 ± 0.038	0.989 ± 0.15	0.959 ± 0.052	0.958 ± 0.093	1 (active)
O=C(c1cc(C(F)(F)F)cc(C(F)(F)F)c1)N1CCOCC1CO (stereo unspecified)	0.94 ± 0.053	1.03 ± 0.12	0.869 ± 0.099	0.969 ± 0.072	1.04 ± 0.092	0.989 ± 0.38	0.999 (active)
COc1cccc(CCNC(=O)CC2CSc3nc4c(c(=O)n32)CCCC4)c1 (stereo unspecified)	1.22 ± 0.069	1.07 ± 0.083	1.05 ± 0.096	0.886 ± 0.034	1.06 ± 0.052	1.13 ± 0.11	0.996 (active)
COC(=O)C1=CN(CC2CCCO2)C=C(C(=O)OC)C1c1ccccc1OC (stereo unspecified)	0.826 ± 0.066	0.849 ± 0.059	1.3 ± 0.37	0.996 ± 0.059	1.34 ± 0.094	1.41 ± 0.16	1.02 (active)
O=C(CN1CCN(c2ccccc2F)C1=O)N1CCCC(Oc2ccncn2)C1 (stereo unspecified)	0.874 ± 0.21	0.941 ± 0.052	0.992 ± 0.092	0.507 ± 0.025	0.968 ± 0.15	1.13 ± 0.27	0.547 (inactive)
COc1ccc2c(c1)c(=O)oc1cc(OCc3cccc(C(F)(F)F)c3)ccc12	1.03 ± 0.076	1.01 ± 0.1	1.04 ± 0.027	0.998 ± 0.047	0.97 ± 0.046	1.11 ± 0.11	0.995 (active)
O=C(CCN1C(=O)c2cccc([N+](=O)[O-])c2C1=O)Nc1ccc(Cl)cc1	0.886 ± 0.073	1.02 ± 0.058	0.899 ± 0.077	0.848 ± 0.022	1.4 ± 0.16	1.14 ± 0.23	1.01 (active)
COc1ccc(CNCc2ccc3ccccc3c2)cc1OC	0.722 ± 0.064	1 ± 0.07	0.943 ± 0.05	0.784 ± 0.035	1.04 ± 0.059	0.961 ± 0.2	0.999 (active)
CCCCc1oc2ccc(NS(C)(=O)=O)cc2c1C(=O)c1ccc(OCCCN(CCCC)CCCC)cc1.Cl	0.403 ± 0.048	0.998 ± 0.099	1.3 ± 0.14	0.945 ± 0.067	1.2 ± 0.12	1.27 ± 0.18	0.29 (inactive)
O=C(Nc1cc2c(cc1Cl)OCCO2)c1cc(Cl)ccc1O	0.882 ± 0.068	0.902 ± 0.077	0.969 ± 0.092	1.08 ± 0.034	1.26 ± 0.16	1.45 ± 0.23	1.01 (active)
Cc1ccc(=O)n(-c2ccccc2)c1	0.979 ± 0.079	0.981 ± 0.098	0.968 ± 0.038	0.979 ± 0.077	0.975 ± 0.13	0.976 ± 0.092	1 (active)
S=C(NCCN1CCOCC1)Nc1ccc(Cl)cc1	1 ± 0.23	0.966 ± 0.1	0.886 ± 0.12	0.71 ± 0.019	1.22 ± 0.16	1.13 ± 0.12	0.986 (active)
CC(C)Cn1cc(Cl)c(=O)n(CC(C)C)c1=O	1.12 ± 0.068	1 ± 0.11	1.01 ± 0.056	1.03 ± 0.037	1 ± 0.066	0.991 ± 0.19	0.996 (active)
NC(=O)c1ncn([C@@H]2O[C@H](CO)[C@@H](O)[C@H]2O)n1	0.766 ± 0.17	1.07 ± 0.14	0.86 ± 0.084	1.16 ± 0.05	1.66 ± 0.22	1.77 ± 0.18	0.986 (active)
O=C(CCn1cnc2ccccc2c1=O)NCC1CCCN1c1ccccc1 (stereo unspecified)	1.05 ± 0.054	1 ± 0.086	0.987 ± 0.046	0.983 ± 0.053	1.3 ± 0.086	1.2 ± 0.14	0.995 (active)
O=C(O)c1ccccc1O	1.03 ± 0.23	1.04 ± 0.18	0.923 ± 0.052	0.925 ± 0.03	1.34 ± 0.12	1.23 ± 0.094	0.995 (active)
O=C(NCCN1C(=O)c2ccccc2C1(O)c1ccc(Cl)cc1)Nc1ccccc1 (stereo unspecified)	1.28 ± 0.1	0.219 ± 0.011	0.22 ± 0.02	0.841 ± 0.045	0.0475 ± 0.0035	0.0497 ± 0.0069	0.73 (active)
O=C(O)CCCCC1CCSS1 (stereo unspecified)	0.761 ± 0.034	0.968 ± 0.077	1.05 ± 0.056	1.03 ± 0.047	1.33 ± 0.33	1.51 ± 0.52	0.978 (active)
Clc1ccc2c(c1)CCc1cccnc1C2=C1CCNCC1	0.345 ± 0.04	0.654 ± 0.052	0.814 ± 0.048	0.505 ± 0.026	0.81 ± 0.14	0.754 ± 0.15	0.36 (inactive)
CCN(CC)CCNC(=O)c1c(C)[nH]c(/C=C2\C(=O)Nc3ccc(F)cc32)c1C.O=C(O)C[C@H](O)C(=O)O	0.186 ± 0.011	0.791 ± 0.11	0.636 ± 0.061	0.0261 ± 0.0039	0.048 ± 0.0053	0.0544 ± 0.016	0.117 (inactive)
CC1=NN(c2ccc(S(N)(=O)=O)cc2)C(=O)C1=Cc1ccc(N(C)C)cc1	1.02 ± 0.15	0.967 ± 0.063	0.947 ± 0.04	0.794 ± 0.2	0.899 ± 0.052	0.892 ± 0.06	1 (active)
O=C(C=Cc1ccc(-c2cccc(Cl)c2)o1)c1ccc(Cl)cc1	0.755 ± 0.085	0.746 ± 0.038	0.857 ± 0.079	0.446 ± 0.031	0.896 ± 0.058	0.724 ± 0.14	0.957 (active)
NC(=O)[C@@H](CCC(F)(F)F)N(Cc1ccc(-c2ncon2)cc1F)S(=O)(=O)c1ccc(Cl)cc1	0.744 ± 0.062	1.04 ± 0.049	1.31 ± 0.16	0.949 ± 0.051	1.43 ± 0.084	1.58 ± 0.13	0.997 (active)
